# A selection: hits, their analogues and other compounds. The true share with any hit is near 2.3%.
# USP1-UAF1 inh: Inhibitors of USP1/UAF1: Primary Screen. 390,000 compounds, 0.23% hits. Ubiquitin carboxyl-terminal hydrolase 1 (Homo sapiens), O94782. Potency, µM (series often up to 57.1 µM), inactives show at the top dose activity change, negative = inhibition, actives largely listed as inhibitors. AID 743255, 2014. recombinant USP1/UAF1, Ub-Rhodamine cleavage fluorescence; also: potency is read from the fitted curve at half-maximal effect; nearly all actives have a fitted effect of over 60% in size
#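 High-throughput fluorogenic screen: 1nM USP1/UAF1 complex, Ub-Rho substrate 150nM final, 50mM HEPES pH 7.8 with 0.5mM EDTA, 0.1 mg/ml BSA, 1mM TCEP and 0.01% Tween-20.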
# Tau fluor counter: Counterscreen qHTS for Inhibitors of Tau Fibril Formation, Fluorescence Polarization; Potency, µM (highest dose often 57.7 µM), without a hit: top-dose activity change, negative = decrease; 280,000 compounds, 0.93% hits; tau K18 P301L Alexa594 fluorescence, heparin fibrillization; AID 1463, 2008; also: potency is read from the fitted curve at half-maximal effect; nearly all actives have a fitted effect of over 55% in size
#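 Human K18 P301L tau (15 uM unlabeled plus 0.24 uM Alexa 594-labeled, final) in 100 mM sodium acetate pH 7 was mixed with compound and 20 uM heparin and incubated 6 hr at 37 C.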
# Tau fibril FP: qHTS for Inhibitors of Tau Fibril Formation, Fluorescence Polarization. Microtubule-associated protein tau (Homo sapiens), P10636. K18 P301L tau heparin fibrillization, Alexa594 FP, 6 h. Potency, µM (highest dose often 57.7 µM), inactives show at the top dose activity, negative = inhibition, actives largely listed as inhibitors. 280,000 compounds, 0.39% hits; also: potency is read from the fitted curve at half-maximal effect; nearly all actives have a fitted effect of over 55% in size
# Target sequence (P10636 561-689 P618L limits assumed): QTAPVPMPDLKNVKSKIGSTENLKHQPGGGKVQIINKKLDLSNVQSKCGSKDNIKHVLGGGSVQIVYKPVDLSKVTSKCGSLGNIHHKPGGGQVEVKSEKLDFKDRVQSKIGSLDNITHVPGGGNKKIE
#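 Recombinant K18 P301L […], labeled with Alexa 594 at 0.24 uM over 15 uM unlabeled; heparin inducer 20 uM final; 37 C, 6 hr; FP endpoint.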
# Tau fibril ThT: qHTS for Inhibitors of Tau Fibril Formation, Thioflavin T Binding; Microtubule-associated protein tau (Homo sapiens), P10636; Potency, µM (series often up to 57.4 µM), without a hit: at the top dose activity, negative = inhibition, hits mostly inhibitors; recombinant tau K18 P301L, heparin-induced fibrillization, ThT fluorescence; 270,000 compounds, 2.1% hits; also: potency is read from the fitted curve at half-maximal effect; nearly all actives have a fitted effect of over 55% in size
#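 ThT emission at 510 nm, taken 1 hr after adding 30 uM dye, quantifies aggregates formed when 20 uM heparin acts on human tau K18 P301L for 6 hr at 37 C.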
# FBPA coupling cs: qHTS Assay for Inhibitors of Fructose-1,6-bisphosphate Aldolase from Giardia Lamblia: Coupling assay counterscreen; activity change, negative = inhibition, % at 58.2 µM, hits read low; 290,000 compounds, 0.67% hits; AID 2472, 2010; coupling enzyme system counterscreen, AmpLite Red fluorescence; in the data active = activity change below about -30%
#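 Coupling enzymes only (glyceraldehyde-3-phosphate) + compound, at 57.5 uM final, 10 min RT; add substrate/coupling/AmpLite Red mix, 20 min RT; fluorescence ex 525/em 598 nm. Actives flag coupling-system interference.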
# Starred values were filed as active, the others as inactive; ? = inconclusive; . = no result given; [ ] = remark or other dose. Unless noted, calls follow the shape of the dose curve; as a rule, active = well fitted curve in the direction sought with a large enough effect; inconclusive = small, poorly fitted or top-dose-only effect, or another doubt; inactive = no such curve, though single readings can be large; an effect the other way counts as inactive or inconclusive. % is scaled to controls: 0 for no effect and ±100 for the full control effect.
SMILES,USP1-UAF1 inh,Tau fluor counter,Tau fibril FP,Tau fibril ThT,FBPA coupling cs
FC(F)(F)c1ccc(-c2noc(-c3ccccc3)c2I)cc1,.,1.2%[81.3 µM],-4.9%[81.3 µM],-7.7%[81.4 µM],-2.2
CN1c2ccccc2N(C)C1(C)c1ccccc1,?,8.4%,0.7%,3.9%,-1.1
COc1ccccc1NC(=O)Cc1csc(NC(=S)Nc2ccc(C)cc2)n1,-27.0%,12.6µM*[quencher],?,-5.4%,.
CCOc1ccccc1NC(=O)Cn1cc(C(=O)c2cccc(OC)c2)c(=O)c2ccc(C)nc21,-20.0%,-2.1%,-5.8%,-7.6%,.
Oc1ccc(/C=N/Nc2cc(N3CCCC3)nc(N3CCCC3)n2)cc1,-26.8%,17.8µM*[quencher],2.9%,?,-44.4*
Cc1ccc(S(=O)(=O)CC(=O)Nc2nc3c(C)cc(C)cc3s2)cc1,-6.9%,?,?,-11.2%,.
CCOC(=O)C1=C(C)N=C2c3ccccc3C(=O)C2C1c1ccc(Cl)cc1 (stereo not drawn),-17.5%,7.94µM*[quencher],0.8%,?,-5.6
CCOc1ccc(C2NC(=O)C(C#N)=C(S)N2c2ccc(C)cc2)cc1OC (stereo not drawn),-12.7%,-23.8%,?,31.6µM*,7.4
CCCSc1oc(-c2ccco2)nc1S(=O)(=O)c1ccccc1,-23.5%,-26.3%,-16.5%,-6.1%,-35.9*
O=C1CC(c2ccccc2C(F)(F)F)c2c(c3ccccc3[nH]c2=O)O1 (stereo not drawn),-10.4%,-10.8%,7.5%,?,.
COc1cc(-c2nc(-c3ccccc3)c(-c3ccc(Br)cc3)[nH]2)cc(OC)c1O,-1.7%,11.2µM*[quencher],4.1%,?,.
N#C/C(=C\C1=C(N2CCOCC2)C(=C/c2cccc([N+](=O)[O-])c2)/CC1)C(=O)Nc1ccccc1F,-12.8%,8.3%,?,2.24µM*,-4.7
COc1ccc(NC(=O)CSc2nc(-c3ccccc3)[nH]c2-c2ccccc2)cc1OC,6.6%,15.8µM*[quencher],1.5%,?,.
O=C(O)CC/C(=N\Nc1ccc([N+](=O)[O-])cc1)c1ccccc1,-15.8%,?,14.7%,7.94µM*,5.4
COc1ccc(C(=O)NC2CCN(Cc3ccccc3)C2)cc1S(=O)(=O)N1CCOCC1 (stereo not drawn),-3.0%,.,.,.,.
O=C1C=C(Nc2ccccc2)C(=O)c2ccccc21,?,-22.5%,3.7%,?,-19.3
CCOC(=O)c1c(/N=C/c2cc(OC)cc([N+](=O)[O-])c2O)sc(C)c1C,-25.0%,?,?,8.91µM*,-2.7
COC(=O)C1=C(C)NC(C)=C(C(=O)OCCSc2ccccc2)[C@@H]1C,.,15.8µM*[quencher],9.7%,-18.6%,-0.1
NC(=O)c1ccsc1NC(=O)CSc1n[nH]c(N)n1,-15.4%,.,.,.,.
Cc1ccc(S(=O)(=O)N2CCc3nc(COc4ccccc4)c4c(c3C2)CO[C@@H](C)C4)cc1,.,-15.2%[11.6 µM],-2.0%[11.6 µM],-13.0%[11.5 µM],-0.3
Cc1ccc(S(=O)(=O)Nc2ccc(NC(=O)Nc3ccc(F)cc3F)cc2)cc1,-2.8%,11.2µM*[quencher],?,-5.2%,-3.7
C#Cc1cccc(C(=O)N2CCCC(CCC(=O)NCc3ccccc3F)C2)c1 (stereo not drawn),-12.2%,.,.,.,.
O=c1c(N2CCN(c3cccc(Cl)c3)CC2)csc2ccccc12,-20.9%,-27.3%,11.2%,10µM*,.
COc1ccc(CCN2C(=O)N(c3ccc(F)cc3)C(=O)C2CC(=O)Nc2ccccc2)cc1 (stereo not drawn),-27.1%,?,-10.4%,1.8%,.
C=CCOc1c(Br)cc(CNc2ccc(NC(=O)CCC)cc2)cc1OCC,-23.2%,?,?,?,-0.9
SMILES,USP1-UAF1 inh,Tau fluor counter,Tau fibril FP,Tau fibril ThT,FBPA coupling cs
CCN1C(=O)/C(=C\c2ccc(-c3cccc(C(=O)OC)c3)o2)SC1=Nc1ccc(C(=O)O)cc1,.,.,.,.,10.9
O=C(Nc1ccccc1)Nc1ccc(Nc2ccccc2)cc1,-12.6%,.,.,.,.
CCCCN1CC(c2nc3ccccc3n2CCCCOc2c(C)cccc2C)CC1=O (stereo not drawn),?,-6.5%,-9.4%,-3.6%,.
CC1CCN(c2ccc(/C=N/n3nnnc3N)cc2[N+](=O)[O-])CC1,-2.1%,-17.8%,-9.1%,?,0.5
O=C(Nc1cc(Cl)cc(Cl)c1)c1ccc(F)c(S(=O)(=O)NCc2ccccc2Cl)c1,-11.1%,?,8.91µM*,3.6%,.
CC(C)c1ccccc1N=C1SCCCN1C(=O)c1cccc(N2C(=O)CCC2=O)c1,1.3%,.,.,.,.
Cc1ccccc1OCCC(=O)OCC(=O)NC(=O)c1ccccc1,-11.9%,.,.,.,.
Cc1cc(Nc2cccc(C(F)(F)F)c2)nc2ccc(NC(=O)Cc3ccc(Cl)cc3)cc12,?,7.94µM*[quencher],?,?,.
O=C(NC1CCCN(C2Cc3ccccc3C2)C1)c1ccc(F)cc1Cl (stereo not drawn),-15.2%,.,.,.,1.8
COc1cccc(N=Nc2ccc(O)c3ncccc23)c1,-12.6%,.,.,.,-4.4
COc1ccc(/C=C/C(=O)c2c(OC)cc(O)cc2OC)cc1,.,.,.,.,-0.5
CC(C)Cn1c([N+](=O)[O-])nc2c1c(=O)[nH]c(=O)n2C,-20.3%,-21.3%,-7.5%,.,-30.7*
CC(=O)c1ccc(NC(=O)c2nc(-c3ccccc3)n(-c3ccccc3)n2)cc1,?,-12.3%,2.8%,-7.9%,.
COc1ccc(CN(CC(=O)NC(C)C)C(=O)CCC(=O)Nc2nccs2)cc1,-14.8%,.,.,.,1.0
O=C(Nc1cccc(-c2csc(-c3ccccc3)n2)c1)c1cccs1,-21.0%,?,14.1µM*,?,-5.4
CN(C)c1ccc(NC2=C(Cl)C(=O)c3ccccc3C2=O)cc1,?,3.55µM*[quencher],14.1µM*,7.94µM*,-42.7*
CCN(C(=O)COc1cccc2cccnc12)C1CCS(=O)(=O)C1 (stereo not drawn),-0.9%,-27.7%,?,25.1µM*,-16.9
CCC1CN(C(=O)Nc2cccc(OC)c2)c2ccccc2O1 (stereo not drawn),-25.7%,-20.6%,?,8.6%,.
O=C(N/N=C/c1ccccc1Cl)c1nc2ccc([N+](=O)[O-])cc2c(=O)[nH]1,-11.3%,?,0.7%,10µM*,-1.2
COc1ccc(CCNS(=O)(=O)c2ccc(F)c(C(=O)Nc3ccc(Cl)cc3)c2)cc1OC,-17.0%,-27.3%,-20.8%,10.7%,.

# Source: PubChem BioAssay
